SMILES strings stand for the structures. Results filed as inconclusive are left out. A number with no mark means an inactive call. Calls of active or inactive are those of the source. Unless noted, the call rests on the fitted dose curve. Numbered stars: 1 amine (or outer) side, 2 acyl side, 3 side chain; on linkers, the order of the positions; unused ones are H or OH. Square brackets hold non-standard residues; d marks the D form. Side chains are listed from the residue outwards. Peptide text beside a SMILES is read from it. * marks the point of attachment. Ethylenediamine = C(CN[*:2])N[*:1]; Hyp = O=C(O)[C@@H]1C[C@@H](O)CN1; Phg = N[C@H](C(=O)O)c1ccccc1; CO = O=C([*:1])[*:2]; Bn = c1ccc(C*)cc1

Test [1] in a line: Primary qHTS for inhibitors of SARS-S pseudo-typed particle cell entry (AID 1479145). Further: nearly all actives have a fitted effect of over 45% in size. The following applies: outcome: dose series up to 57.1 µM unless noted.
Test [2] is described as follows: Primary qHTS for Huh7 cytotoxicity: counterscreen for inhibitors of MERS-S pseudotyped particle cell entry (AID 1479147). The following applies: outcome: dose series up to 57.1 µM unless noted.
The nature of test [3]: Primary qHTS for inhibitors of MERS-S pseudo-typed particle cell entry (AID 1479149). Further: nearly all actives have a fitted effect of over 60% in size. The following applies: outcome: dose series up to 57.1 µM unless noted. On the technique in general: qHTS replaces the single test concentration by a dilution series.
Test [4] in a line: Primary qHTS for Vero E6 cytotoxicity: counterscreen for inhibitors of SARS-S pseudo-typed particle cell entry (AID 1479150). To be noted: outcome: dose series up to 57.1 µM unless noted.
Test [5] is described as follows: Cytotoxicity counterscreen for inhibitors of SARS-CoV-2 cell entry (AID 1645845). Further: nearly all actives have a fitted effect of over 50% in size. To be noted: outcome: dose series up to 57.1 µM unless noted. The method in brief:
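Expi293F/hACE2 cells seeded overnight; cpd pin-transferred in DMSO, 1 h preincubation, + media, 48 h 37 C 5% CO2; ATPLite 1step luminescence; normalized to cells and no cells.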
A general note: Counterscreens check selectivity or assay interference.

Test [6] deals with Cytochrome P450 2D6 (Homo sapiens) (UniProt P10635). Put plainly: Cytochrome P450 family 2 subfamily D member 6 (CYP2D6) small molecule antagonists: luciferase biochemical (cell-free) qHTS assay (AID 1645840; active means well fitted curve in the direction sought with a large enough effect in the repeat runs; an effect the other way counts as inactive or inconclusive; further: nearly all actives have a fitted effect of over 55% in size). The method in brief:
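P450-Glo luminescent screen: recombinant CYP2D6 enzyme–proluciferin substrate mix preincubated with compound 10 min at room temperature, then NADPH regeneration added for 1 h at room temperature. Detection reagent added for 20 min; luciferin light read as relative luminescence units.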

For test [7], the target named is Cytochrome P450 2C9 (Homo sapiens) (UniProt P11712). The experiment in a line: Cytochrome P450 family 2 subfamily C member 9 (CYP2C9) small molecule antagonists: luciferase biochemical (cell-free) qHTS assay (AID 1645842; active means well fitted curve in the direction sought with a large enough effect in the repeat runs; an effect the other way counts as inactive or inconclusive; further: potency means the concentration at half of the fitted maximal effect; nearly all actives have a fitted effect of over 55% in size). Summed up: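 Luminescence, after 20 min with luciferin detection reagent, reflected CYP2C9 turnover during a 1 h NADPH-driven reaction at 37C. Enzyme-substrate mix contained 0.4% bovine serum albumin and was preincubated with compound 10 min at room temperature.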
Sequence of Cytochrome P450 2C9 (Homo sapiens) (P11712 whole entry, looked up): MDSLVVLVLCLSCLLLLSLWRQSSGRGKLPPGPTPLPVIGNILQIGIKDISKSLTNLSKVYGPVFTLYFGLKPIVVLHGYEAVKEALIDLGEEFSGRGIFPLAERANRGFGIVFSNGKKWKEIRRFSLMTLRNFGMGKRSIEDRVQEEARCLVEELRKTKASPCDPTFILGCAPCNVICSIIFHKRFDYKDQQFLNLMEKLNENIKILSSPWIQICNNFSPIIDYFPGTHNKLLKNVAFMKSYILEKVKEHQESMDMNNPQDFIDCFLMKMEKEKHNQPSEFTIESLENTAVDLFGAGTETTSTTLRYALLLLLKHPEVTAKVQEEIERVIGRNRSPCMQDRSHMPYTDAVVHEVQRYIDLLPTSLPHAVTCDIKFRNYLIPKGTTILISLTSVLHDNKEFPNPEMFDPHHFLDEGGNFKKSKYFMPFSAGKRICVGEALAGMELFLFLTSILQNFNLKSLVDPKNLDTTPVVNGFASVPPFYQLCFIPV

Test [8] is described as follows: Primary qHTS to identify inhibitors of SARS-CoV-2 cell entry (AID 1645846). Further: nearly all actives have a fitted effect of over 45% in size. The following applies: SARS-CoV-2 pseudovirus cell entry assay, luminescence; activity change, negative = inhibition: at 57.1 µM (top of the series) unless noted. The method in brief: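 Using luciferase-reporting pseudoviruses carrying Wuhan-Hu-1 spike, the screen tracks entry into stably ACE2-expressing cells over 48 hr. Activity is expressed relative to spike particles versus particles lacking any fusion protein.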

Test [9] deals with Glutathione peroxidase 1 (Homo sapiens) (UniProt P07203). Put plainly: Primary qHTS Assay for Inhibitors of Recombinant Selenoprotein Glutathione Peroxidase 1 (GPX1) (AID 1845191; active means well fitted curve in the direction sought with a large enough effect; an effect the other way counts as inactive or inconclusive; further: nearly all actives have a fitted effect of over 65% in size). Summed up:
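Recombinant GPX1 (10 nM final) was preincubated with compound for 30 min at room temperature, then reacted with 1 mM GSH, 0.5 mM CHP, 0.5 mM NADPH and 100 nM glutathione reductase; NADPH fluorescence (340/450 nm) was read at 0 and 15 min.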

Sequence of Cytochrome P450 2D6 (Homo sapiens) (P10635 whole entry, looked up): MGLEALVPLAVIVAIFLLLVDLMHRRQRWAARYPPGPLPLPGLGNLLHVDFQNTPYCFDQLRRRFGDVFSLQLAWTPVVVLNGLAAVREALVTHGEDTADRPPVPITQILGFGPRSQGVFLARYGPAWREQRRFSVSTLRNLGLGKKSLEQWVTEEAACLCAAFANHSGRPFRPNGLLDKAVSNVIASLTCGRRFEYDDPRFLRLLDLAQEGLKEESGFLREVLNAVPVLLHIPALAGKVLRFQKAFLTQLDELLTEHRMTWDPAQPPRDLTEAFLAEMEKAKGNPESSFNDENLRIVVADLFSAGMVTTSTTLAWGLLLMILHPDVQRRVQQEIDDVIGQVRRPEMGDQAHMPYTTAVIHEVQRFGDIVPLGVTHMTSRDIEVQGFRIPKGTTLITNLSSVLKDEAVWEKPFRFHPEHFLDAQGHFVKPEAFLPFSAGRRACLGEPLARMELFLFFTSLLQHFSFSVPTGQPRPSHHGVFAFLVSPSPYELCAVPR
Sequence of Glutathione peroxidase 1 (Homo sapiens) (P07203 whole entry, looked up): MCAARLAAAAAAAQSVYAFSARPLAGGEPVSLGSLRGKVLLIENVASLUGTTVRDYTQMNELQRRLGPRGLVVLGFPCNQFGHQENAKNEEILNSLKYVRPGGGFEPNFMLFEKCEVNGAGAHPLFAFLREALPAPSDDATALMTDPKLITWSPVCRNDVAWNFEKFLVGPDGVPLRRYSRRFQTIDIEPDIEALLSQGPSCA

In the case of `FC(F)(F)C(F)(F)C(F)(F)C(F)(F)C(F)(F)C(F)(F)F`, the Potency entry in [1], in test [2], in [3], in test [4] and in test [5] was “inactive” in each case.
For the compound `CCCCC[C@H](O)/C=C/[C@@H]1[C@@H](C/C=C/CCCC(=O)O)[C@@H](O)C[C@H]1O`, the Potency entry in test [1], in test [2], in [3], in [4] and in test [5] was “inactive” in each case.
Turning to `N#Cc1cc(-c2n[nH]c(-c3ccncc3)n2)ccn1`, the Potency entry in test [1], in [2], in test [3] and in [4] was “inactive” each time.
As to `NCCCC[C@@H]1NC(=O)[C@@H](Cc2c[nH]c3ccccc23)NC(=O)[C@H](c2ccccc2)NC(=O)[C@@H]2C[C@@H](OC(=O)NCCN)CN2C(=O)[C@H](Cc2ccccc2)NC(=O)[C@H](Cc2ccc(OCc3ccccc3)cc2)NC1=O` (cyclo([Hyp]([CO-Ethylenediamine])[Phg][dW]KY(Bn)F)), the Potency entry in test [1], in [2], in [3], in [4] and in test [5] was “inactive” each time.
Take `CC1(C)[C@H](C=C(Cl)Cl)[C@@H]1C(=O)OCc1c(F)c(F)cc(F)c1F`: the Potency result in test [1], in test [2], in test [3], in [4], in test [6] and in test [5] was “inactive” each time. Moreover, the Potency result in test [8] and in test [9] was “inactive” each time. For the same compound, in test [7], the Potency is 12 µM (active).
Regarding `CCC(=O)Oc1ccc2c(c1)CC[C@@H]1[C@H]2CC[C@]2(C)[C@@H](OC(=O)CC)CC[C@@H]12`, the Potency result in test [1], in test [2], in [3], in [4] and in [5] was “inactive” in each case.
With `O=C(O)CSc1nnc(Br)n1-c1ccc(C2CC2)c2ccccc12`, the Potency entry in test [1], in [2], in test [3], in [4] and in test [5] was “inactive” each time.
Regarding `COCC1=C(C(=O)OC(C)OC(=O)OC(C)C)N2C(=O)[C@@H](NC(=O)/C(=N/OC)c3csc(N)n3)[C@H]2SC1` (some centres undefined), the Potency result in [1], in test [2], in test [3], in test [4] and in test [5] was “inactive” in each case.
For the compound `CC1(C)S[C@@H]2[C@H](NC(=O)C(C(=O)O)c3ccsc3)C(=O)N2[C@H]1C(=O)O` (some centres undefined), the Potency entry in test [1], in test [2], in [3] and in test [4] was “inactive” each time.
For `CC(C)CN(C[C@@H](O)[C@H](Cc1ccccc1)NC(=O)O[C@H]1CCOC1)S(=O)(=O)c1ccc(N)cc1`, the Potency result in [1], in test [2], in test [3] and in test [4] was “inactive” in each case.
Regarding `CC1(C)S[C@@H]2[C@H](NC(=O)[C@H](N)c3ccccc3)C(=O)N2[C@H]1C(=O)OCOC(=O)[C@@H]1N2C(=O)C[C@H]2S(=O)(=O)C1(C)C`, the Potency entry in [1], in test [2], in [3] and in [4] was “inactive” throughout.
Take `O=C(O)CCSC[C@H]1O[C@@H]2O[C@H]3[C@H](O)[C@@H](O)[C@@H](O[C@H]4[C@H](O)[C@@H](O)[C@@H](O[C@H]5[C@H](O)[C@@H](O)[C@@H](O[C@H]6[C@H](O)[C@@H](O)[C@@H](O[C@H]7[C@H](O)[C@@H](O)[C@@H](O[C@H]8[C@H](O)[C@@H](O)[C@@H](O[C@H]9[C@H](O)[C@@H](O)[C@@H](O[C@H]1[C@H](O)[C@H]2O)O[C@@H]9CSCCC(=O)O)O[C@@H]8CSCCC(=O)O)O[C@@H]7CSCCC(=O)O)O[C@@H]6CSCCC(=O)O)O[C@@H]5CSCCC(=O)O)O[C@@H]4CSCCC(=O)O)O[C@@H]3CSCCC(=O)O`: the Potency entry in test [1], in test [2], in test [3], in test [4] and in test [5] was “inactive” in each case.
As for `C[N+]1(C)[C@@H]2CC(OC(=O)C(O)(c3cccs3)c3cccs3)C[C@H]1[C@H]1O[C@@H]12` (some centres undefined), the Potency result in test [1], in [2], in test [3] and in test [4] was “inactive” throughout.

The values above are taken from PubChem BioAssay (NCATS).
